Experimental data taken from paper PMC6664820, “Novel natural and synthetic inhibitors of solute carriers SGLT1 and SGLT2” (Pharmacology Research & Perspectives, 2019).
Screen size: about 1,900 compounds; about 40 (2%) showed an effect of 50% or more. What follows is part of a selection rich in strong results, with near analogues and random picks from the rest.

These compounds were tested against human SGLT1 (hSGLT1) (human, UniProt P13866) (assay: primary screen, percent of control activity; higher = less effect of the substance). Conditions: 50 µM.
Parameters: single well
Description: Two days before the assay, CHO‐wild type and CHO‐hSGLT1 cells were seeded in maintenance medium at 25 000 cells/well in clear‐bottom black 96‐well cell culture plates. Before the assay, cells were washed 3 times with 150 μL/well D‐glucose free DMEM with 0.3% (w/v) BSA. Library compounds at 50 μmol/L (singlicate) prepared in D‐glucose free DMEM with 160 μmol/L 1‐NBD‐glucose and 0.3% (w/v) BSA and negative controls (triplicate) were added at 100 μL/well and placed in a humidified incubator at 37°C with 5% CO2 for 90 minutes. Next, cells were washed 3 times with DMEM with 0.3% (w/v) BSA (150 μL/well). Care was taken to remove all medium after the last wash. Finally, 1‐NBD‐glucose was extracted from the cells by adding 10 μL/well isopropanol and orbital shaking for 5 minutes at 600 rpm, followed by incubation in the dark for 30 minutes. Fluorescence was measured on a Tecan Infinite M200 Microplate Reader (Tecan, Männedorf, Switzerland) with excitation at 445 nm and emission at 525 nm. The amount of 1‐NBD‐glucose taken up by the CHO‐wild type or CHO‐hSGLT1 cells in the presence or absence of test compounds was interpolated from 1‐NBD‐glucose calibration standards. The background uptake by CHO‐wild type was subtracted from the uptake by CHO‐hSGLT1. Background corrected uptake with test compound was expressed as a percentage of corrected uptake without test compound.

human SGLT1 (hSGLT1), sequence (P13866 whole entry, looked up): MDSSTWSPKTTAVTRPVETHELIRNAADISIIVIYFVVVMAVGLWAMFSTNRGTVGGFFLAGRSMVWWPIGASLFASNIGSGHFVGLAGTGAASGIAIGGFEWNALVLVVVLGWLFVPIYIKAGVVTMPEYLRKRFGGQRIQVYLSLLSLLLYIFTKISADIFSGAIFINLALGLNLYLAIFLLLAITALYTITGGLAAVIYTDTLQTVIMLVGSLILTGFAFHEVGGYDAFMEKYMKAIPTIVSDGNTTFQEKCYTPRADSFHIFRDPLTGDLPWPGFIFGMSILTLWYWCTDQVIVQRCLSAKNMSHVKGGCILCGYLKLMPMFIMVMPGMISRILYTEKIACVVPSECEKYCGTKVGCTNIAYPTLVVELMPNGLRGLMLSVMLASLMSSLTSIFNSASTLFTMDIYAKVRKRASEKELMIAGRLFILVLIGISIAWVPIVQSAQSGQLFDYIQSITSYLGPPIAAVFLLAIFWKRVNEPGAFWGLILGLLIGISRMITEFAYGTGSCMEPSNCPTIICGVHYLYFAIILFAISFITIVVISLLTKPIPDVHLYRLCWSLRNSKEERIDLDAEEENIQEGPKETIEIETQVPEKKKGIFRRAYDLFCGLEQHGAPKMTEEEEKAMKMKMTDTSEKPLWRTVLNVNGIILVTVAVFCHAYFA

SMILES | NORMALIZED SGLT1 ACTIVITY (%)
CC(C)=CCCC1(C)C=Cc2c(O)c3c(c(CC=C(C)C)c2O1)OC12C(=CC4CC1C(C)(C)OC2(C/C=C(/C)C(=O)O)C4O)C3=O (stereo not drawn) | 174%
COc1cc(OC)c2c(=O)c(-c3ccccc3)coc2c1 | 336%
Cc1ccc2c(Cl)cc(Cl)c(O)c2n1 | 100%
CN(C)CCCN1c2ccccc2Sc2ccccc21.Cl | 38%
CO/N=C1\CN(c2nc3c(cc2F)c(=O)c(C(=O)O)cn3C2CC2)CC1CN.CS(=O)(=O)O (stereo not drawn) | 157%
Cc1cc(C2CCCCC2)n(O)c(=O)c1.NCCO | 182%
CCOP(=S)(OCC)SCSCC | 47%
CN(C)CCC=C1c2ccccc2C=Cc2ccccc21.Cl | 50%
CC[C@@H](CO)NCCN[C@@H](CC)CO.Cl.Cl | 90%
COc1ccc2c(c1)OC/C(=C\c1ccc(OC)c(O)c1)C2=O | 140%
N[C@H](C(=O)O)[C@@H]1CC(Cl)=NO1 | 89%
O=C([O-])CF.[Na+] | 96%
CC(=O)O[C@@H]1CC(=O)[C@@]2(C)C(CC(=O)[C@]3(C)C2CC[C@@]2(C)[C@H](c4ccoc4)OC(=O)C4OC423)C1(C)C (stereo partly drawn) | 92%
CN(Cc1cc(Br)cc(Br)c1N)C1CCCCC1.Cl | 44%
CCC1(c2ccc(N)cc2)CCC(=O)NC1=O (stereo not drawn) | 108%
O=C1CCCC2C3CC(CN12)[C@@H]1CCCCN1C3.[O-][Cl+3]([O-])([O-])O (stereo partly drawn) | 97%
CCCCC1=NC2(CCCC2)C(=O)N1Cc1ccc(-c2ccccc2-c2nnn[nH]2)cc1 | 117%
CN1CCC(=C2c3ccccc3Sc3ccccc32)CC1.O=C(O)/C=C\C(=O)O | 36%
Oc1cc(O)cc(/C=C/c2ccccc2)c1 | 39%
COc1cc(O)cc(/C=C/c2ccccc2)c1 | 494%
CN[C@@H](C)[C@@H](O)c1ccccc1.Cl | 120%
CC(=O)O[C@@H]1C[C@@]2(C)[C@H](c3ccoc3)C[C@H]3O[C@]32[C@]2(C)C(=O)C(O)=C3C(C)(C)C(=O)C=C[C@]3(C)C12 (stereo partly drawn) | 104%
O=S(=O)(O)O.Oc1cccc2cccnc12 | 127%

SMILES | NORMALIZED SGLT1 ACTIVITY (%)
COc1cc(-c2coc3cc(O[C@@H]4O[C@H](CO)[C@@H](O)[C@H](O)[C@H]4O)c(OC)c(O)c3c2=O)cc(O)c1OC | 111%
Cn1c(=O)[nH]c2ncn(C)c2c1=O | 164%
CC(C)=CCCC1(C)C=Cc2c(O)c3c(c(CC=C(C)C)c2O1)OC12C(=CC4CC1C(C)(C)OC2(C/C=C(/C)C(=O)O)C4=O)C3=O (stereo not drawn) | 163%
COc1c2c(cc3c1OCO3)CC[N+](C)=C2.[Cl-] | 98%
CC1(C)C2CC(=O)O[C@@]3(C)C4=CC(=O)O[C@@H](c5ccoc5)[C@]4(C)CCC3[C@@]2(C)C=C[C@H]1O (stereo partly drawn) | 132%
CCS(=O)(=O)CCn1c([N+](=O)[O-])cnc1C | 123%
CC(C)=CCC[C@](C)(O)C1CC=C(C)CC1 (stereo partly drawn) | 99%
O=C(O)c1cc(O)c2ccccc2n1 | 97%
C[C@H](COc1ccccc1)N[C@H](C)[C@H](O)c1ccc(O)cc1.Cl | 119%
NC(Cc1c[nH]cn1)C(=O)Nc1ccc2ccccc2c1 (stereo not drawn) | 153%
COc1cccc(OC)c1OCCNCC1COc2ccccc2O1.Cl (stereo not drawn) | 72%
CN1CCN(CC/C=C2/c3ccccc3Sc3ccc(S(=O)(=O)N(C)C)cc32)CC1 | 116%
COc1ccc2c(=O)cc(-c3ccccc3OC)oc2c1 | 139%
CCOP(=S)(OCC)SCCSCC | 77%
Cc1ccc(N(CC2=NCCN2)c2cccc(O)c2)cc1.Cl | 62%
CC1(C)CC[C@]2(C)CC[C@]3(C)C(=CCC4[C@@]5(C)CC[C@H](O)C(C)(C)C5CC[C@]43C)C2C1 (stereo partly drawn) | 91%
O=C(O)c1cccnc1C(=O)O | 124%
COc1cc2ccc(=O)oc2c(OC)c1OC | 257%
CC(CCc1ccccc1)NCC(O)c1ccc(O)c(C(N)=O)c1.Cl (stereo not drawn) | 76%
C=Cc1c(C)c2[n]3c1C=c1c(C)c(CC)c4[n]1[Cu]31[n]3c(c(C)c5c3C(=c3c(CCC(=O)[O-])c(C)c([n]31)=C2)C(C(=O)[O-])C5=O)C=4.[Na+].[Na+] (stereo not drawn) | 94%
CC(CCC(=O)O)[C@H]1CCC2C3C(C[C@H](O)[C@@]21C)[C@@]1(C)CC[C@@H](O)C[C@H]1C[C@H]3O (stereo partly drawn) | 89%
CN(C)CC/C=C1\c2ccccc2Sc2ccc(Cl)cc21.Cl | 87%
